Reference: PubChem BioAssay (NCATS)
Results filed as inconclusive are left out. Where a call stands in place of a potency, no number is given. Active and inactive are the calls of the source. The call rests on the fitted dose curve; in most records, active means well fitted inhibition curve with a large enough effect; inconclusive means small, poorly fitted or top-dose-only effect; inactive means flat fitted curve, though single readings scatter.

The compounds below were run on PC15 (assay: qHTS profiling for inhibitors of Plasmodium falciparum proliferation (AID 504749; further: nearly all actives have a fitted effect of over 60% in size)). Conditions: P. falciparum in erythrocytes, SYBR Green DNA, 72 h; series mostly up to 28.7 µM.
Summary of the method: (§1)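 Parasite proliferation within erythrocytes, 72 h exposure. Endpoint: SYBR Green I fluorescence after overnight lysis at room temperature. Controls: 0.29 uM artemisinin, DMSO.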

**Q.** How did the Potency turn out when CCC(=O)Nc1ccc(O)cc1 was run?
**A.** inactive

**Q.** O=c1cc[nH]c(=O)[nH]1 was tested. Which Potency did it give?
**A.** inactive

**Q.** How did the Potency turn out when C=Cc1c(C)c2cc3[nH]c(cc4nc(cc5nc(cc1[nH]2)C(C)=C5CCC(=O)O)C(CCC(=O)O)=C4C)c(C)c3C=C was run?
**A.** inactive

**Q.** Which Potency does the source give for CC(O)COc1ccccc1 (stereo not drawn) here?
**A.** inactive

**Q.** How did the Potency turn out when NS(=O)(=O)c1cc2c(cc1Cl)NC(CSCc1ccccc1)=NS2(=O)=O was run?
**A.** inactive

**Q.** For CCCCCCCCCCCCCCCCCCOCC(O)CO (stereo not drawn), which Potency is on record?
**A.** inactive

**Q.** Which Potency does the source give for CC1(C)[C@@H]2CC[C@@]1(C)C(=O)C2 here?
**A.** inactive

Each compound was assayed on PC26 in the same assay as above. Conditions: P. falciparum in erythrocytes, SYBR Green DNA, 72 h; series mostly up to 28.7 µM.
Summary of the method: as §1

**Q.** With CCC(=O)c1ccc(O)cc1 as the compound, how does the Potency read?
**A.** inactive

**Q.** For Cc1cc(CC(=O)O)n(C)c1C(=O)c1ccc(Cl)cc1, which Potency is on record?
**A.** inactive

**Q.** Which Potency does the source give for CC12CCC(CC1)C(C)(C)O2 here?
**A.** inactive

**Q.** With COc1cc(C(=O)N2CCOCC2)cc(OC)c1OC as the compound, how does the Potency read?
**A.** inactive

**Q.** CCCOC(=O)c1ccccc1 was tested. Which Potency did it give?
**A.** inactive

**Q.** With OCC(O)CN1CCN(c2ccccc2)CC1 (stereo not drawn) as the compound, how does the Potency read?
**A.** inactive

**Q.** O=C1NS(=O)(=O)c2ccccc21 was tested. Which Potency did it give?
**A.** inactive

**Q.** CC(=O)Oc1ccc(C2(c3ccc(OC(C)=O)cc3)C(=O)Nc3ccccc32)cc1 was tested. Which Potency did it give?
**A.** inactive

**Q.** For CC(=O)Nc1ccc(/C=N/NC(N)=S)cc1, which Potency is on record?
**A.** inactive

**Q.** For O=C(O)CC(O)C(=O)O (stereo not drawn), which Potency is on record?
**A.** inactive

**Q.** O=C(CCCN1CCN(c2ccccn2)CC1)c1ccc(F)cc1 was tested. Which Potency did it give?
**A.** inactive

**Q.** Which Potency does the source give for CC1=C(/C=C/C(C)=C/C=C/C(C)=C/C(=O)O)C(C)(C)CCC1 here?
**A.** inactive

**Q.** Which Potency does the source give for Nc1nc2c(ncn2CCC(CO)CO)c(=O)[nH]1 here?
**A.** inactive

**Q.** Which Potency does the source give for O=C(O)c1ccccn1 here?
**A.** inactive

**Q.** Which Potency does the source give for Nc1ncnc2c1ncn2[C@@H]1O[C@H](CO)[C@@H](O)[C@H]1O here?
**A.** inactive

**Q.** How did the Potency turn out when Cn1c(=O)c2c(ncn2CC2OCCO2)n(C)c1=O was run?
**A.** inactive

**Q.** For NC(CSCC(=O)O)C(=O)O (stereo not drawn), which Potency is on record?
**A.** inactive

**Q.** O=C(O)c1ccccc1O was tested. Which Potency did it give?
**A.** inactive

**Q.** For CCCCCCCCCCCCOS(=O)(=O)O, which Potency is on record?
**A.** inactive

**Q.** For CCCCC(CC)COC(=O)c1ccccc1O (stereo not drawn), which Potency is on record?
**A.** inactive

**Q.** With CC(O)CN(CCN(CC(C)O)CC(C)O)CC(C)O (stereo not drawn) as the compound, how does the Potency read?
**A.** inactive

**Q.** Cc1ncc(COP(=O)(O)O)c(C=O)c1O was tested. Which Potency did it give?
**A.** inactive

**Q.** For CC[C@@]1(c2ccccc2)NC(=O)N(C)C1=O, which Potency is on record?
**A.** inactive

**Q.** How did the Potency turn out when [O-][n+]1cccc(CO)c1 was run?
**A.** inactive

**Q.** With Oc1cccc(O)c1 as the compound, how does the Potency read?
**A.** inactive

**Q.** With CCn1cc(C(=O)O)c(=O)c2cnc(N3CCNCC3)nc21 as the compound, how does the Potency read?
**A.** inactive

**Q.** For CCC(=O)Nc1ccc(O)cc1, which Potency is on record?
**A.** inactive

**Q.** Which Potency does the source give for O=c1cc[nH]c(=O)[nH]1 here?
**A.** inactive

**Q.** With C=Cc1c(C)c2cc3[nH]c(cc4nc(cc5nc(cc1[nH]2)C(C)=C5CCC(=O)O)C(CCC(=O)O)=C4C)c(C)c3C=C as the compound, how does the Potency read?
**A.** inactive

**Q.** With CC(O)COc1ccccc1 (stereo not drawn) as the compound, how does the Potency read?
**A.** inactive

**Q.** NS(=O)(=O)c1cc2c(cc1Cl)NC(CSCc1ccccc1)=NS2(=O)=O was tested. Which Potency did it give?
**A.** inactive

**Q.** CCCCCCCCCCCCCCCCCCOCC(O)CO (stereo not drawn) was tested. Which Potency did it give?
**A.** inactive

**Q.** Which Potency does the source give for CC1(C)[C@@H]2CC[C@@]1(C)C(=O)C2 here?
**A.** inactive

These compounds were tested on PC49 in the same assay as above. Conditions: P. falciparum in erythrocytes, SYBR Green DNA, 72 h; series mostly up to 28.7 µM.
Summary of the method: as §1

**Q.** CCC(=O)c1ccc(O)cc1 was tested. Which Potency did it give?
**A.** inactive

**Q.** How did the Potency turn out when Cc1cc(CC(=O)O)n(C)c1C(=O)c1ccc(Cl)cc1 was run?
**A.** inactive

**Q.** With CC12CCC(CC1)C(C)(C)O2 as the compound, how does the Potency read?
**A.** inactive

**Q.** COc1cc(C(=O)N2CCOCC2)cc(OC)c1OC was tested. Which Potency did it give?
**A.** inactive

**Q.** Which Potency does the source give for CCCOC(=O)c1ccccc1 here?
**A.** inactive

**Q.** Which Potency does the source give for OCC(O)CN1CCN(c2ccccc2)CC1 (stereo not drawn) here?
**A.** inactive

**Q.** How did the Potency turn out when O=C1NS(=O)(=O)c2ccccc21 was run?
**A.** inactive

**Q.** Which Potency does the source give for CC(=O)Oc1ccc(C2(c3ccc(OC(C)=O)cc3)C(=O)Nc3ccccc32)cc1 here?
**A.** inactive

**Q.** For CC(=O)Nc1ccc(/C=N/NC(N)=S)cc1, which Potency is on record?
**A.** inactive

**Q.** With O=C(O)CC(O)C(=O)O (stereo not drawn) as the compound, how does the Potency read?
**A.** inactive

**Q.** O=C(CCCN1CCN(c2ccccn2)CC1)c1ccc(F)cc1 was tested. Which Potency did it give?
**A.** inactive

**Q.** For CC1=C(/C=C/C(C)=C/C=C/C(C)=C/C(=O)O)C(C)(C)CCC1, which Potency is on record?
**A.** inactive

**Q.** With Nc1nc2c(ncn2CCC(CO)CO)c(=O)[nH]1 as the compound, how does the Potency read?
**A.** inactive

**Q.** For O=C(O)c1ccccn1, which Potency is on record?
**A.** inactive

**Q.** For Nc1ncnc2c1ncn2[C@@H]1O[C@H](CO)[C@@H](O)[C@H]1O, which Potency is on record?
**A.** inactive

**Q.** Cn1c(=O)c2c(ncn2CC2OCCO2)n(C)c1=O was tested. Which Potency did it give?
**A.** inactive

**Q.** For NC(CSCC(=O)O)C(=O)O (stereo not drawn), which Potency is on record?
**A.** inactive

**Q.** O=C(O)c1ccccc1O was tested. Which Potency did it give?
**A.** inactive

**Q.** For CCCCCCCCCCCCOS(=O)(=O)O, which Potency is on record?
**A.** inactive

**Q.** Which Potency does the source give for CCCCC(CC)COC(=O)c1ccccc1O (stereo not drawn) here?
**A.** inactive

**Q.** For CC(O)CN(CCN(CC(C)O)CC(C)O)CC(C)O (stereo not drawn), which Potency is on record?
**A.** inactive

**Q.** With Cc1ncc(COP(=O)(O)O)c(C=O)c1O as the compound, how does the Potency read?
**A.** inactive

**Q.** CC[C@@]1(c2ccccc2)NC(=O)N(C)C1=O was tested. Which Potency did it give?
**A.** inactive

**Q.** For [O-][n+]1cccc(CO)c1, which Potency is on record?
**A.** inactive

**Q.** For Oc1cccc(O)c1, which Potency is on record?
**A.** inactive

**Q.** Which Potency does the source give for CCn1cc(C(=O)O)c(=O)c2cnc(N3CCNCC3)nc21 here?
**A.** inactive

**Q.** CCC(=O)Nc1ccc(O)cc1 was tested. Which Potency did it give?
**A.** inactive

**Q.** With O=c1cc[nH]c(=O)[nH]1 as the compound, how does the Potency read?
**A.** inactive

**Q.** With C=Cc1c(C)c2cc3[nH]c(cc4nc(cc5nc(cc1[nH]2)C(C)=C5CCC(=O)O)C(CCC(=O)O)=C4C)c(C)c3C=C as the compound, how does the Potency read?
**A.** inactive

**Q.** Which Potency does the source give for CC(O)COc1ccccc1 (stereo not drawn) here?
**A.** inactive

**Q.** For NS(=O)(=O)c1cc2c(cc1Cl)NC(CSCc1ccccc1)=NS2(=O)=O, which Potency is on record?
**A.** inactive

**Q.** For CCCCCCCCCCCCCCCCCCOCC(O)CO (stereo not drawn), which Potency is on record?
**A.** inactive

**Q.** How did the Potency turn out when CC1(C)[C@@H]2CC[C@@]1(C)C(=O)C2 was run?
**A.** inactive
